Reference: PubChem BioAssay (NCI)
This is part of a sample that, as a whole, favours compounds with a hit. Of some 79,000 tested, about 15% had one in any assay. Activity calls are given as the source filed them. Rule as the data show it: active = growth inhibition above about 70%; inactive = the rest.

How the values were obtained:
[1] = NCI Yeast Anticancer Drug Screen. Data for the wt1 strain (AID 149);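 also: 0% = growth of vehicle-treated wt1 cultures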; conditions: S. cerevisiae wt1 strain (SPY 50644) growth inhibition, hits give high values
How it was run: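 The wt1 strain was treated with compounds, and growth was compared with vehicle-treated cultures to give inhibition.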

[2] = NCI Yeast Anticancer Drug Screen. Data for the rad50EPP+ strain (AID 151);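 also: 0% = growth of vehicle-treated control cultures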; conditions: S. cerevisiae rad50 mutant strain, hits give high values
How it was run: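 Yeast strain carrying rad50 alteration (rad50EPP+) exposed to compounds; growth inhibition measured relative to vehicle-treated controls.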

[3] = NCI Yeast Anticancer Drug Screen. Data for the mgt1 strain (AID 153); conditions: S. cerevisiae mgt1 mutant growth inhibition, hits give high values
How it was run: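 Yeast mgt1 strain (DNA repair/cell-cycle alteration panel) exposed to compounds; growth inhibition measured relative to vehicle-treated controls.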

[4] = NCI Yeast Anticancer Drug Screen. Data for the rad50 strain (AID 155);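 also: 0% = growth of vehicle-only cultures of the same strain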; conditions: S. cerevisiae rad50 strain growth inhibition, hits give high values
How it was run: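 Cells are treated with compound, grown, and their growth is then scored against vehicle-only cultures of the same repair-deficient yeast strain.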

[5] = NCI Yeast Anticancer Drug Screen. Data for the mec2-1 strain (AID 157); conditions: S. cerevisiae mec2-1 strain, hits give high values
How it was run: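 mec2-1 yeast strain, carrying an alteration in DNA damage repair or cell cycle control, was exposed to compounds; growth inhibition was measured relative to vehicle-treated controls.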

[6] = NCI Yeast Anticancer Drug Screen. Data for the rad14 strain (AID 159);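 also: 0% = growth of vehicle-treated control cultures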; conditions: S. cerevisiae rad14 strain growth inhibition, hits give high values
How it was run: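 Readout: yeast growth inhibition, referenced to vehicle-only cultures. Strain bears a defined alteration in DNA damage repair.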

[7] = NCI Yeast Anticancer Drug Screen. Data for the sgs1 mgt1 strain (AID 161);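 also: 0% = growth of cultures given vehicle only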; conditions: S. cerevisiae sgs1 mgt1 strain, hits give high values
How it was run: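 Compounds are added to genetically altered yeast, and growth is compared with cultures given vehicle alone to give percent inhibition.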

[8] = NCI Yeast Anticancer Drug Screen. Data for the CLN2oe strain (AID 163);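 also: 0% = growth of vehicle-only control cultures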; conditions: S. cerevisiae CLN2oe strain, hits give high values
How it was run: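 Yeast cells carrying a defined cell-cycle control alteration were exposed to test compounds. Growth inhibition was scored against vehicle-treated control cultures.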

[9] = NCI Yeast Anticancer Drug Screen. Data for the cln2 rad14 strain (AID 165);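 also: 0% = growth equal to vehicle treated cultures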; conditions: S. cerevisiae cln2 rad14 strain, hits give high values
How it was run: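 Yeast carrying cln2 and rad14 alterations (cell cycle control and DNA damage repair) were exposed to compounds. Growth inhibition was measured against vehicle-treated controls.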

[10] = NCI Yeast Anticancer Drug Screen. Data for the bub3 strain (AID 167); conditions: S. cerevisiae bub3 mutant strain, hits give high values
How it was run: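 Part of a panel of yeast mutants defective in DNA damage repair or cell cycle regulation. Each strain is grown with compound, and inhibition is calculated relative to solvent-treated cultures.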

[11] = NCI Yeast Anticancer Drug Screen. Data for the wt2 strain (AID 169);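 also: 0% = growth of vehicle-treated yeast cultures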; conditions: S. cerevisiae wt2 strain growth inhibition, hits give high values
How it was run: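 Yeast cells were exposed to test compounds, and growth inhibition was measured relative to vehicle-treated controls.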

[12] = NCI Yeast Anticancer Drug Screen. Data for the mlh1 strain (AID 171);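 also: 0% = growth of vehicle-treated control cultures of the same strain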; conditions: S. cerevisiae mlh1 strain growth inhibition, hits give high values
How it was run: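 Yeast carrying a defined genetic alteration in DNA damage repair or cell cycle control were exposed to test compounds. Growth inhibition was measured relative to vehicle-treated controls.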

[13] = NCI Yeast Anticancer Drug Screen. Data for the sgs1 strain (AID 173);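 also: 0% = growth of vehicle-only control cultures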; conditions: S. cerevisiae sgs1 mutant, hits give high values
How it was run: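 Yeast mutant strains carrying defined defects in DNA damage repair or cell cycle control were exposed to test compounds. Growth inhibition was scored against vehicle-treated controls.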

[14] = NCI Yeast Anticancer Drug Screen. Data for the mlh1 rad18 strain (AID 175); conditions: S. cerevisiae mlh1 rad18 strain growth inhibition, hits give high values
How it was run: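 Growth inhibition of the yeast strain was measured after compound exposure and expressed relative to vehicle-treated controls. The strain carries defined defects in DNA damage repair.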

[15] = NCI Yeast Anticancer Drug Screen. Data for the rad18 strain (AID 177); conditions: S. cerevisiae rad18 mutant growth inhibition, hits give high values
How it was run: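 Yeast carrying a defined DNA damage repair alteration were exposed to compounds. Growth inhibition was expressed relative to vehicle-treated controls.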

[16] = at 5.0 µM (retest, dose inferred, filed as 0.5)
[17] = at 50.0 µM (retest, dose inferred, filed as 5.0)

Measured: growth inhibition

CCC1(O)C(=O)OCc2c1cc1n(c2=O)Cc2c-1nc1ccccc1c2OC (configuration not stated)
inactive: [1]; at 1.2 µM 11% | [1]; at 3.7 µM 12% | [1]; at 11.0 µM 13% | [1]; at 33.0 µM 12% | [1]; at 100.0 µM 11% | [2]; at 1.2 µM 15% | [2]; at 3.7 µM 28% | [2]; at 11.0 µM 10% | [2]; at 33.0 µM 22% | [2]; at 100.0 µM 27% | [3]; at 1.2 µM -1% | [3]; at 3.7 µM 10% | [3]; at 11.0 µM 4% | [3]; at 33.0 µM 8% | [3]; at 100.0 µM -10% | [5]; at 1.2 µM 1% | [5]; at 3.7 µM 13% | [5]; [16] 54% | [5]; at 11.0 µM 28% | [5]; at 33.0 µM 41% | [5]; [17] 62% | [5]; at 50.0 µM 33.1% | [5]; at 100.0 µM 43% | [6]; at 1.2 µM 6% | [6]; at 3.7 µM 17% | [6]; at 11.0 µM 15% | [6]; at 33.0 µM 20% | [6]; at 100.0 µM 15% | [7]; [16] 31% | [7]; [17] 33% | [7]; at 50.0 µM -13.6% | [8]; at 1.2 µM -8% | [8]; at 3.7 µM 8% | [8]; at 11.0 µM 16% | [8]; at 33.0 µM 24% | [8]; at 100.0 µM 27% | [9]; [16] 19% | [9]; [17] 18% | [9]; at 50.0 µM 2.7% | [10]; at 1.2 µM -10% | [10]; at 3.7 µM -1% | [10]; [16] 6% | [10]; at 11.0 µM 0% | [10]; at 33.0 µM 0% | [10]; [17] 11% | [10]; at 50.0 µM -41.5% | [10]; at 100.0 µM -13% | [11]; at 1.2 µM 10% | [11]; at 3.7 µM -5% | [11]; at 11.0 µM -10% | [11]; at 33.0 µM 2% | [11]; at 100.0 µM -17% | [12]; at 1.2 µM 7% | [12]; at 3.7 µM 19% | [12]; at 11.0 µM 22% | [12]; at 33.0 µM 20% | [12]; at 100.0 µM 8% | [13]; at 1.2 µM 12% | [13]; at 3.7 µM 18% | [13]; at 11.0 µM 20% | [13]; at 33.0 µM 25% | [13]; at 100.0 µM 8% | [14]; [16] 43% | [14]; [17] 33% | [15]; at 1.2 µM 1% | [15]; at 3.7 µM -4% | [15]; at 11.0 µM 5% | [15]; at 33.0 µM 1% | [15]; at 100.0 µM 1%
active: [4]; at 1.2 µM 85% | [4]; at 3.7 µM 93% | [4]; [16] 94% | [4]; at 11.0 µM 94% | [4]; at 33.0 µM 94% | [4]; [17] 90% | [4]; at 50.0 µM 71.2% | [4]; at 100.0 µM 93%
